Experimental data reported in PubChem BioAssay.
Activity calls are given as the source filed them.

Experiments:
Albumin (Bos taurus) = Albumin (Bos taurus) (UniProt P02769); experiment: bovine serum albumin binders on microarray, profiling panel, artefact control for SMM control protein annotation, biochemical, small-molecule microarray, Alexa647 label, 635/667 nm fluorescence (AID 1118); settings: BSA-A647 binding, fluorescence 635 nm, higher = more signal;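 also: score merges 667 nm emission intensity and signal-to-noise per printed compound spot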
[1] = small-molecule microarray binders of probe aXIP, primary screen, biochemical, NeuroSMM set, 635/667 nm fluorescence (AID 1119); settings: higher = more signal, called active from +8 up or from −8 down;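 also: probe is the protein aXip251-270 applied at 1 µg/mL to compound-printed slides; binding of probe to printed compounds measured as 667 nm fluorescence plus signal to noise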
[2] = small-molecule binders of probe aNOTCH3, primary screen, biochemical, small-molecule microarray, 635/667 nm fluorescence (AID 1120); settings: higher = more signal;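 also: probe is a biotin-tagged antibody raised against NOTCH3 rather than NOTCH3 protein; score merges spot fluorescence near 667 nm with spot signal to noise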
[3] = small-molecule binders of probe aNOTCH2, primary screen, biochemical, small-molecule microarray, 635/667 nm fluorescence (AID 1121); settings: higher = more signal;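 also: score merges feature fluorescence read at 667 nm with its signal to noise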
[4] = biological target: Carbonic anhydrase 2 (Homo sapiens) (UniProt P00918); experiment: CAII small-molecule binders, profiling panel, biochemical, small-molecule microarray, Alexa647-labelled CAII (AID 1122); settings: CAII-A647 binding fluorescence, higher = more signal
[5] = COS7 lysate on small-molecule microarray, probe aHis, 635 nm (AID 1123); settings: COS7 cell lysate, fluorescence, higher = more signal;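 also: z-score combines 667nm fluorescence intensity with signal-to-noise per printed compound spot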
[6] = compound binding in COS7 lysate, probe aLAP1, primary screen, cell lysate, small-molecule microarray (AID 1124); settings: probe aLAP1, fluorescence, higher = more signal;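 also: lysate comes from COS7 cells expressing LAP1 and is applied at 0.3 µg/mL; score merges spot fluorescence near 667 nm with signal-to-noise over triplicate slides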
Sam68 (KHDRBS1) = experiment: Sam68 small-molecule binders, primary screen, biochemical, small-molecule microarray, 635 nm fluorescence (AID 1125); settings: small-molecule microarray binding, higher = more signal;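 also: score merges 667 nm channel intensity with signal to noise over triplicate slides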
[7] = test system: Chordin-like protein 2 (CHRDL2); experiment: CHRDL2 small-molecule binders, primary screen, biochemical, small-molecule microarray, 635 nm fluorescence (AID 1126); settings: small-molecule microarray binding, fluorescence 635 nm; higher = more signal;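 also: printed compound slides probed with Chrdl2 protein at 4 µg/mL for 1 h at 4 C; score merges 667 nm emission intensity with signal to noise over three replicate slides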
[8] = biological target: Concanavalin-A (Canavalia ensiformis) (UniProt P02866); experiment: ConA small-molecule binders, primary screen, artefact control for SMM control protein annotation, biochemical, small-molecule microarray, Alexa647 label, 635 nm (AID 1127); settings: ConA-A647 binding fluorescence, higher = more signal;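 also: z combines 667 nm emission intensity with signal-to-noise across three replicate slides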
[9] = anti-His antibody binders, primary screen, artefact control for SMM control protein annotation, biochemical, small-molecule microarray, 635 nm fluorescence (AID 1128); settings: anti-His Alexa647 antibody binding, higher = more signal;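 also: score merges feature fluorescence with signal-to-noise for each printed compound spot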
[10] = test system: Human papillomavirus type 1a E7 protein (residues 1-88); experiment: HPV1a E7 small-molecule binders, primary screen, biochemical, small-molecule microarray, residues 1-88, 635 nm (AID 1129); settings: small-molecule microarray binding, fluorescence 635 nm; higher = more signal
[11] = biological target: Focal adhesion kinase 1 (Homo sapiens) (UniProt Q05397); experiment: small-molecule microarray binders of FAK, primary screen, biochemical, 635/667 nm fluorescence, BSA, DTT (AID 1130); settings: PTK2 binding, 635 nm fluorescence, higher = more signal;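 also: composite of spot emission at 667 nm and signal to noise over triplicate slides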
[12] = test system: Fibrinogen (Alexa647-labelled); experiment: fibrinogen binders on compound microarrays, profiling panel, artefact control for SMM control-protein annotation, biochemical, small-molecule microarray, 635/667 nm fluorescence (AID 1131); settings: fibrinogen-A647 binding fluorescence, higher = more signal;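 also: z-score merges 667 nm fluorescence with per-spot signal-to-noise over triplicate slides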
[13] = biological target: Follistatin (Homo sapiens) (UniProt P19883); experiment: follistatin binders on small-molecule microarrays, primary screen, biochemical, small-molecule microarray, 635/667 nm fluorescence (AID 1132); settings: FST binding, 635 nm fluorescence, higher = more signal
[14] = biological target: Fibroblast growth factor 2 (Homo sapiens) (UniProt P09038); experiment: FGF2 binders on small-molecule microarrays, primary screen, biochemical, small-molecule microarray, 635/667 nm fluorescence (AID 1133); settings: small-molecule microarray binding, FGF2, fluorescence 635/667; higher = more signal
[15] = mitochondrial membrane potential change in A549 cells, profiling panel, cell-based, JC-1 fluorescence, basal, 24 h, 100 nL (AID 1138); settings: higher = more signal;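 also: A549 lung adenocarcinoma cells under basal conditions with no added stimulus; test concentration not given here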
Lefty1 = Lefty1 binders on small-molecule microarrays, primary screen, biochemical, small-molecule microarray, 635/667 nm fluorescence (AID 1139); settings: small-molecule microarray binding, fluorescence 635/667; higher = more signal
[16] = test system: wheat germ agglutinin (Triticum aestivum), Alexa647-labelled; experiment: wheat germ agglutinin binders on compound microarrays, profiling panel, artefact control for SMM control-protein annotation, biochemical, small-molecule microarray, 635/667 nm fluorescence (AID 1140); settings: WGA-A647 binding, 635 nm fluorescence, higher = more signal;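 also: score merges 667 nm feature emission with signal to noise over triplicate slides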
[17] = biological target: Luciferin 4-monooxygenase (Photinus pyralis) (UniProt P08659); experiment: firefly luciferase enzyme inhibitors, primary screen, biochemical, luminescence, purified enzyme, 2006 set (AID 1141); settings: SteadyGlo luminescence, 30 min, higher = more signal, called active from +8 up or from −8 down;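 also: cell-free assay with purified firefly luciferase at 100 ng per well in PBS; test concentration not given here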
Luciferin 4-monooxygenase (Photinus pyralis), sequence (P08659 whole entry, looked up): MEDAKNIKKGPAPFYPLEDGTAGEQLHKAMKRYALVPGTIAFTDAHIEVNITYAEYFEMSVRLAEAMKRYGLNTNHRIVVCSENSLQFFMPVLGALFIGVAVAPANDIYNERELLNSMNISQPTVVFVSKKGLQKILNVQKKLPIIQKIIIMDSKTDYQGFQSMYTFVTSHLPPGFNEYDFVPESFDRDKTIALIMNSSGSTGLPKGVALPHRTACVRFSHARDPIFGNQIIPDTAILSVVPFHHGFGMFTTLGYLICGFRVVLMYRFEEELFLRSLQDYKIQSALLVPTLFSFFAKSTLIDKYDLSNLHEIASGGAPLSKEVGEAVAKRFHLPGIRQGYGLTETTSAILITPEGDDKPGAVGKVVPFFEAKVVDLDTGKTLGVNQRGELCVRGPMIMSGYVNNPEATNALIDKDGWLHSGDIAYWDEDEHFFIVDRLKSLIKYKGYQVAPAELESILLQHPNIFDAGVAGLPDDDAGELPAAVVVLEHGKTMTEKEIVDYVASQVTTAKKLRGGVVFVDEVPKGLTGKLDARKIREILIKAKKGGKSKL

Concanavalin-A (Canavalia ensiformis), sequence (P02866 whole entry, looked up): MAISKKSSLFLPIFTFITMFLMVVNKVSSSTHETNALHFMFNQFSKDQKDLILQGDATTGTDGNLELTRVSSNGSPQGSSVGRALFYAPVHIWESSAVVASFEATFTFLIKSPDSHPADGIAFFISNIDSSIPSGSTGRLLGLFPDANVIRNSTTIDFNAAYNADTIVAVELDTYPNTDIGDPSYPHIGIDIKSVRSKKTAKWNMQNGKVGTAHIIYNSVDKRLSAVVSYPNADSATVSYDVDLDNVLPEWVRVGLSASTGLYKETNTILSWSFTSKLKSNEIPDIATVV
Fibroblast growth factor 2 (Homo sapiens), sequence (P09038 whole entry, looked up): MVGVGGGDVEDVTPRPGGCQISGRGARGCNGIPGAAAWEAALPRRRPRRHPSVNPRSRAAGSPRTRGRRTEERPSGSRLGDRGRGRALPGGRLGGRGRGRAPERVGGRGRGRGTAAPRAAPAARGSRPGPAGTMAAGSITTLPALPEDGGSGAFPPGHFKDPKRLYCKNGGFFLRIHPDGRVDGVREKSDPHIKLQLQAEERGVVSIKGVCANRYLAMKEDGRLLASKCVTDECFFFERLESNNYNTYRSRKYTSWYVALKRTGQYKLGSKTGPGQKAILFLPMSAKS
Focal adhesion kinase 1 (Homo sapiens), sequence (Q05397 whole entry, looked up): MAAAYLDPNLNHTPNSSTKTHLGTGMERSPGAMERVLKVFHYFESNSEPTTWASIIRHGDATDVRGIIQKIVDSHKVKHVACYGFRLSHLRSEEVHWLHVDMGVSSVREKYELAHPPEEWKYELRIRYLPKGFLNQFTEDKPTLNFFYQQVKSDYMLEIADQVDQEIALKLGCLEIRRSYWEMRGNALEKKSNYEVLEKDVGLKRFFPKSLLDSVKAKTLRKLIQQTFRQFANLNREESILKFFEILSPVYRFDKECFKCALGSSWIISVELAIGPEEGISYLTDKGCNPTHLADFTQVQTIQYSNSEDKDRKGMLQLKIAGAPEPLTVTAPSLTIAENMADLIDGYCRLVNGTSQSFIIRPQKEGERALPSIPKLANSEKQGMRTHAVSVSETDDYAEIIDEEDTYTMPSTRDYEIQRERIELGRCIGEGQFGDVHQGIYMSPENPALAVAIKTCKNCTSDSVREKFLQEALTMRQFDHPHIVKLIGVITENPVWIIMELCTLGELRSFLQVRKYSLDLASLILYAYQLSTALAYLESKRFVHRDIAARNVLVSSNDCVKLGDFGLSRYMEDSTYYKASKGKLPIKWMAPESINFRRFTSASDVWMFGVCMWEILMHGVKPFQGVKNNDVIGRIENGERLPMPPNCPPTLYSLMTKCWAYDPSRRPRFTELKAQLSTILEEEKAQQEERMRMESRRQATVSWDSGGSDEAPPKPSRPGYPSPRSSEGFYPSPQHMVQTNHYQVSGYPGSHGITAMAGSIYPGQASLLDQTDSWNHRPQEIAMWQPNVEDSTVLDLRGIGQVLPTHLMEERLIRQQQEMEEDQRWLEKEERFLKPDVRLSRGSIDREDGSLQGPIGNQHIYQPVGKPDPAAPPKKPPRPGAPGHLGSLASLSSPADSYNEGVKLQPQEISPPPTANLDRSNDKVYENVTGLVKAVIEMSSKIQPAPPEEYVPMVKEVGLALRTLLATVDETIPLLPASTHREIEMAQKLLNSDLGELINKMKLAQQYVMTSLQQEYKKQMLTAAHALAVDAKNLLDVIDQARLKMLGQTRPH
Albumin (Bos taurus), sequence (P02769 whole entry, looked up): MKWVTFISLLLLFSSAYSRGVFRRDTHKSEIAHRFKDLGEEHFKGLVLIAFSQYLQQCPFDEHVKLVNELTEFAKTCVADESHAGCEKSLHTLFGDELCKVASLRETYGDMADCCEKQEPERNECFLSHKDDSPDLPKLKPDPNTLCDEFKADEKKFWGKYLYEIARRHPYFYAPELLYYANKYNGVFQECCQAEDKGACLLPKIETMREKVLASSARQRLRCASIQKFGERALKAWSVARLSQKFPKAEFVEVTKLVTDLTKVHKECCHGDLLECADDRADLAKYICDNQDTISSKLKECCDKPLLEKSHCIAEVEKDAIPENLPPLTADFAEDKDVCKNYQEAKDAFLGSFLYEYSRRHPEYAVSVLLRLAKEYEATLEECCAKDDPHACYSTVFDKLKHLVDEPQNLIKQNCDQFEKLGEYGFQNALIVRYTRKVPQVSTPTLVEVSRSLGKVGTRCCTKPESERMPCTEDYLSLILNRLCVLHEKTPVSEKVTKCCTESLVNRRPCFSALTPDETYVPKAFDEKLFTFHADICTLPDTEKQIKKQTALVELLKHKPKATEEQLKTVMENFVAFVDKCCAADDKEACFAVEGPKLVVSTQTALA
Follistatin (Homo sapiens), sequence (P19883 whole entry, looked up): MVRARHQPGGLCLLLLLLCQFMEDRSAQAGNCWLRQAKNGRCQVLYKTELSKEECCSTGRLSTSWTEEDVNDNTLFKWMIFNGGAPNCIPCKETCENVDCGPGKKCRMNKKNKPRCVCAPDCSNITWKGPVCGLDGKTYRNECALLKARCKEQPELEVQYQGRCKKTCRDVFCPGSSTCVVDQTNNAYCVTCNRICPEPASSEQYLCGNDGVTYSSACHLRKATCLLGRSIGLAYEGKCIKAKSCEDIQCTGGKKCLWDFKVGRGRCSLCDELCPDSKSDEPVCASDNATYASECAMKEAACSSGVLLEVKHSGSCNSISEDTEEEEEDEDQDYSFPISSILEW

| Structure (SMILES) | composite z-score (Albumin (Bos taurus)) | composite Z-score [1] | composite z-score [2] | composite z-score [3] | composite z-score [4] | composite z-score [5] | composite z-score [6] | composite z-score (Sam68 (KHDRBS1)) | composite z-score [7] | composite z-score [8] | composite z-score [9] | composite z-score [10] | composite z-score [11] | composite z-score [12] | composite z-score [13] | composite z-score [14] | z-score [15] | composite z-score (Lefty1) | composite z-score [16] | z-score [17] |
| --- | --- | --- | --- | --- | --- | --- | --- | --- | --- | --- | --- | --- | --- | --- | --- | --- | --- | --- | --- | --- |
| CC(C)NC(=O)[C@@H]1c2ccccc2C(=O)N(CC23CC4CC(CC(C4)C2)C3)[C@H]1c1ccc(CO)cc1 | 0.283 | -0.178 (inactive) | 0.106 | -0.125 | 0.25 | 1.65 | 0.397 | 1.3 | 0.533 | 1.08 | 0.526 | 1.23 | 0.417 | 0.973 | 1.35 | 0.615 | 0.689 | 0.822 | 0.298 | 0.892 (inactive) |
| CCCC[C@H]1OB(O)C[C@H]2C1=C(C)C[C@H]1C(=O)N(C)C(=O)[C@H]12 | 0.748 | 0.506 (inactive) | 0.16 | -0.117 | 0.328 | 0.326 | 0.308 | 1.08 | 0.311 | 0.321 | -0.0755 | 0.739 | 0.248 | 0.615 | 0.931 | 1.31 | 0.445 | 0.794 | 0.556 | -0.769 (inactive) |
| Cc1ccc(C2CC=C(C(=O)O)CN2S(=O)(=O)c2ccc(C)cc2)cc1 (stereo not given) | 0.921 | -0.326 (inactive) | 0.0203 | -0.0567 | 0.78 | 0.93 | 0.953 | 1.32 | 0.193 | 1.12 | 1.26 | 1.17 | 0.286 | 0.566 | 0.158 | 0.0208 | -1.23 | 0.0504 | 0.718 | 1.64 (inactive) |
| CCCCCN1CC=CC23O[C@@H]4C=CCOC(=O)[C@@H]4[C@H]2C(=O)N(C(CO)C(C)C)[C@@H]3C1=O (stereo not given in full) | 0.13 | 0.252 (inactive) | -0.0328 | -0.13 | 0.286 | -0.59 | 1.06 | -0.827 | -0.326 | 0.203 | 0.373 | -1.02 | -0.565 | -0.217 | 0.142 | -0.533 | -0.348 | 0.0028 | -0.521 | 0.281 (inactive) |
| O=C1NC(=O)C2C1C=CC(C(O)Cc1ccccc1)N2Nc1ccccn1 (stereo not given) | 0.461 | -0.0126 (inactive) | -0.0311 | -0.0079 | 0.865 | 1.87 | 0.12 | 0.322 | 0.313 | 0.77 | 0.596 | 0.45 | 0.116 | 0.353 | 0.194 | 0.512 | 1.78 | -0.174 | 0.639 | -0.523 (inactive) |
| CCN(CC)c1ccc(N2CC=CC34O[C@@H]5/C=C\CCC(C)OC(=O)C5[C@H]3C(=O)N(CCCO)[C@@H]4C2=O)cc1 (stereo not given in full) | -0.909 | 0.589 (inactive) | -0.185 | -0.189 | 0.868 | -0.368 | -0.0197 | -0.383 | -0.618 | -0.608 | 0.494 | -0.191 | -0.216 | -0.892 | -0.247 | -0.615 | 0.881 | -0.784 | -0.529 | -0.936 (inactive) |
| CC(=O)OC[C@H]1O[C@H](C#CCCCc2ccccc2)C=C[C@@H]1OC(C)=O | 0.495 | 0.0117 (inactive) | -0.0647 | -0.0772 | -0.155 | 0.622 | 0.46 | 0.459 | 0.192 | -0.077 | 0.451 | 0.242 | 0.126 | 0.735 | 0.47 | 0.83 | -0.264 | 0.696 | 0.353 | -1.65 (inactive) |
| O=C1[C@H]2[C@H]3[C@H](O)[C@H](O)CC(=NO[C@@H]4O[C@H](CO)[C@@H](O)[C@H](O)[C@H]4O)[C@H]3CC[C@H]2C(=O)N1Cc1ccc2c(c1)OCO2 | 0.861 | -0.161 (inactive) | -0.0984 | -0.106 | 0.173 | 1.42 | 0.0185 | 0.89 | -0.575 | 0.619 | 1.01 | -0.186 | 0.0254 | 0.762 | -0.164 | -0.654 | 0.531 | 0.515 | -0.205 | 0.654 (inactive) |
| CC(C)(C)OC(=O)CC[C@]1(C(=O)NCc2ccccc2)N=C(c2ccc(OCCCO)cc2)O[C@H]1c1ccccc1 | 0.912 | -0.0089 (inactive) | 0.61 | 0.0216 | 0.735 | 3.07 | 0.378 | 1.3 | -0.672 | 1.11 | 1.99 | 1.26 | 1.36 | 0.983 | 0.362 | 0.487 | 0.949 | -0.326 | 0.732 | 0.172 (inactive) |
| O=C1O[C@@H](c2ccccc2)[C@@H](c2ccccc2)N2[C@@H](c3ccc(OCCO)cc3)[C@]3(C(=O)Nc4ccccc43)[C@@H](C(=O)N3CCN(c4ncccn4)CC3)[C@H]12 | 0.162 | 0.338 (inactive) | 0.0824 | -0.091 | 0.403 | 1.84 | 0.88 | 1.3 | 0.902 | 1.15 | 1.08 | 1.18 | 0.687 | 0.489 | 1.28 | 1.17 | -0.473 | 1.19 | 0.929 | -1.4 (inactive) |
| COc1ccc(CCNC(=O)[C@@H]2c3ccccc3C(=O)N(c3ccc(C)cn3)[C@H]2c2ccc(CO)cc2)cc1 | 0.45 | 0.378 (inactive) | -0.406 | -0.0959 | 0.77 | 1.5 | 0.539 | -0.121 | -1.76 | -1.45 | 0.315 | 0.469 | -0.34 | -2.21 | -0.25 | -0.609 | -0.61 | -1.17 | -0.293 | 0.85 (inactive) |
